Measurements published in a collection of fitness landscapes (doi:10.1126/science.1257360).
Over roughly 140,000 sequences, “enrichment ratio after two sorts for PhoP signalling” has its median near 0; the highest 2% begin near 11. What follows is part of a selection rich in the highest values, with near analogues and random picks from the rest.

B1: PhoQ; a variant is named by its letters at X, in order, P23837 (parent)
chain: MKKLLRLFFPLSLRVRFLLATAAVVLVLSLAYGMVALIGYSVSFDKTTFRLLRGESNLFYTLAKWENNKLHVELPENIDKQSPTMTLIYDENGQLLWAQRDVPWLMKMIQPDWLKSNGFHEIEADVNDTSLLLSGDHSIQQQLQEVREDDDDAEMTHSVAVNVYPATSRMPKLTIVVVDTIPVELKSSYMVWSWFIYVLSANLLLVIPLLWVAAWWSLRPIEALAKEVRELEEHNRELLNPATTRELTSLVRNLNRLLKSERERYDKYRTTLTDLTHSLKTPLXXLQXXLRSLRSEKMSVSDAEPVMLEQISRISQQIGYYLHRASMRGGTLLSRELHPVAPLLDNLTSALNKVYQRKGVNISLDISPEISFVGEQNDFVEVMGNVLDNACKYCLEFVEISARQTDEHLYIVVEDDGPGIPLSKREVIFDRGQRVDTLRPGQGVGLAVAREITEQYEGKIVAGESMLGGARMEVIFGRQHSAPKDE

Variants of: B1
Assay: enrichment ratio after two sorts for PhoP signalling (ratio (wild type AVST 3.29)); higher = more functional
Settings: with PhoP (E. coli)

Row | Variant | enrichment ratio
1 | TKDY | ≤ 0.25
2 | KPVK | ≤ 0.25
3 | ICMI | ≤ 0.25
4 | SFHP | ≤ 0.25
5 | YHHD | ≤ 0.25
6 | AQVH | 7.73
7 | GEFP | ≤ 0.25
8 | VRNY | ≤ 0.25
9 | GAAL | ≤ 0.25
10 | SKLL | 14
11 | HILL | ≤ 0.25
12 | GIAL | 13
13 | GNAL | 7.59
14 | YALL | 10.6
15 | GALL | 13.8
16 | SKLT | 4.23
17 | WKIW | ≤ 0.25
18 | PCAY | ≤ 0.25
19 | QHAW | ≤ 0.25
20 | LSTI | ≤ 0.25
21 | GWLL | ≤ 0.25
22 | KRIA | ≤ 0.25
23 | FCYK | ≤ 0.25
24 | PGQT | ≤ 0.25
25 | QFAV | ≤ 0.25

Row | Variant | enrichment ratio
26 | FDWQ | ≤ 0.25
27 | SGCY | 10.6
28 | AHMR | ≤ 0.25
29 | NIWM | ≤ 0.25
30 | WICR | ≤ 0.25
31 | AICR | 11.2
32 | NICK | 14.4
33 | KKMR | ≤ 0.25
34 | AIMR | 16.6
35 | ADCV | ≤ 0.25
36 | NICR | ≤ 0.25
37 | WICV | ≤ 0.25
38 | AICV | 15.3
39 | NICI | ≤ 0.25
40 | IVKK | ≤ 0.25
41 | LSQL | ≤ 0.25
42 | TSAF | 7.11
43 | PIGM | ≤ 0.25
44 | AIGM | 8.76
45 | NICS | ≤ 0.25
46 | AILH | 3.54
47 | AICI | 16.9
48 | ADYP | ≤ 0.25
49 | AICA | 3.23
50 | WICS | ≤ 0.25

Row | Variant | enrichment ratio
51 | AIYP | 12.7
52 | AICK | 24.4
53 | AHYP | ≤ 0.25
54 | AIWM | ≤ 0.25
55 | AICS | 18.9
56 | MWPS | ≤ 0.25
57 | VCLF | 0.991
58 | LARM | ≤ 0.25
59 | VEST | 4.04
60 | APVK | ≤ 0.25
61 | HAAR | ≤ 0.25
62 | AIIE | ≤ 0.25
63 | AICE | 14.2
64 | AHCE | ≤ 0.25
65 | HKRT | ≤ 0.25
66 | NRGY | ≤ 0.25
67 | DMWC | ≤ 0.25
68 | SNAE | 7.95
69 | ANAE | ≤ 0.25
70 | TNAS | 13.9
71 | MNAV | 2.67
72 | ANAV | 14.3
73 | MNAS | 6.24
74 | AKAV | 0.73
75 | SQAV | 6.43

Row | Variant | enrichment ratio
76 | TNAT | 11
77 | SNAV | 12.6
78 | TNAV | 27.6
79 | TNAE | ≤ 0.25
80 | VMEP | ≤ 0.25
81 | SHGD | ≤ 0.25
82 | NFGC | ≤ 0.25
83 | DFHC | ≤ 0.25
84 | QAAF | ≤ 0.25
85 | RPYT | ≤ 0.25
86 | TNAA | 13.7
87 | ANAT | 17.7
88 | MNAA | 8.61
89 | TNAD | ≤ 0.25
90 | ANNT | ≤ 0.25
91 | ANLT | 4.56
92 | HRYS | ≤ 0.25
93 | LMNM | ≤ 0.25
94 | NMWP | ≤ 0.25
95 | SAPE | ≤ 0.25
96 | SAMD | ≤ 0.25
97 | SACE | 11.7
98 | SACQ | 13.5
99 | SAAM | 7.53
100 | SACK | 0.562

Row | Variant | enrichment ratio
101 | SAQP | ≤ 0.25
102 | SACI | 13.7
103 | KACQ | ≤ 0.25
104 | WVWC | ≤ 0.25
105 | YMTW | ≤ 0.25
106 | YYYE | ≤ 0.25
107 | RLRN | ≤ 0.25
108 | SGRV | ≤ 0.25
109 | SHQI | ≤ 0.25
110 | NHQI | ≤ 0.25
111 | TQRI | ≤ 0.25
112 | KQQI | ≤ 0.25
113 | TAPA | ≤ 0.25
114 | LQQI | ≤ 0.25
115 | TQQI | 11.5
116 | PTQI | ≤ 0.25
117 | TAQI | 23.7
118 | LAQI | ≤ 0.25
119 | TKQI | 17.5
120 | THQI | 24.1
121 | IYTC | ≤ 0.25
122 | SRID | ≤ 0.25
123 | LRCL | ≤ 0.25
124 | VTSC | ≤ 0.25
125 | QCKT | ≤ 0.25

Row | Variant | enrichment ratio
126 | MFMN | ≤ 0.25
127 | YQKV | ≤ 0.25
128 | GKEW | ≤ 0.25
129 | KSQI | ≤ 0.25
130 | KAQI | ≤ 0.25
131 | TLQI | 14.7
132 | VMGP | ≤ 0.25
133 | DKIR | ≤ 0.25
134 | PQLM | ≤ 0.25
135 | KNVL | ≤ 0.25
136 | EARA | ≤ 0.25
137 | FQWE | 1.71
138 | LTME | ≤ 0.25
139 | AHME | 12.2
140 | TDVE | ≤ 0.25
141 | SHME | ≤ 0.25
142 | NHME | ≤ 0.25
143 | ATME | 7.5
144 | AAMY | ≤ 0.25
145 | AAME | 30.8
146 | TDME | 11.5
147 | AAPE | ≤ 0.25
148 | THME | 49
149 | AIME | 1.65
150 | YSHD | ≤ 0.25

Row | Variant | enrichment ratio
151 | PTCC | ≤ 0.25
152 | MPHN | ≤ 0.25
153 | RHYV | ≤ 0.25
154 | TAVD | ≤ 0.25
155 | SIIF | 0.435
156 | LTVM | ≤ 0.25
157 | MTIM | 25.3
158 | FEVM | 11.6
159 | FEVA | ≤ 0.25
160 | GTVM | 36.9
161 | MKTM | ≤ 0.25
162 | FCVM | ≤ 0.25
163 | MTIV | ≤ 0.25
164 | MTTM | 18.5
165 | MTRM | ≤ 0.25
166 | MTTD | ≤ 0.25
167 | YTVM | ≤ 0.25
168 | FLDD | ≤ 0.25
169 | FDRW | ≤ 0.25
170 | VFHM | ≤ 0.25
171 | MSQP | ≤ 0.25
172 | KNYG | ≤ 0.25
173 | SEVM | 18.7
174 | SQVM | 19.6
175 | HEGM | ≤ 0.25

Row | Variant | enrichment ratio
176 | PLAL | ≤ 0.25
177 | SCVM | 8.76
178 | IQVM | ≤ 0.25
179 | GLAL | 12.9
180 | HEVM | 24.4
181 | SAVM | 4.22
182 | SLVM | 2.29
183 | HEVA | ≤ 0.25
184 | GYAL | ≤ 0.25
185 | LWIF | ≤ 0.25
186 | NFST | ≤ 0.25
187 | PYQI | ≤ 0.25
188 | GTRE | ≤ 0.25
189 | SHDG | 1.66
190 | KYVM | ≤ 0.25
191 | LNVM | ≤ 0.25
192 | GNVM | 22.8
193 | MTPM | ≤ 0.25
194 | ITVM | ≤ 0.25
195 | MAVM | ≤ 0.25
196 | NEVM | 7.03
197 | GIVM | 3.78
198 | MTVM | 12.8
199 | MTVA | ≤ 0.25
200 | STVM | 16.3

Row | Variant | enrichment ratio
201 | MEVM | 12.9
202 | WVID | ≤ 0.25
203 | KGWL | ≤ 0.25
204 | GFAY | ≤ 0.25
205 | QNPQ | ≤ 0.25
206 | VYSV | ≤ 0.25
207 | IADP | ≤ 0.25
208 | TERG | ≤ 0.25
209 | EIGI | ≤ 0.25
210 | GDSM | 2.79
211 | GLSM | 12.3
212 | GLTA | ≤ 0.25
213 | GLCK | ≤ 0.25
214 | GLTI | 11.7
215 | GLVM | 16.2
216 | GLTC | ≤ 0.25
217 | GLSF | 4.58
218 | GLWM | ≤ 0.25
219 | RFTN | ≤ 0.25
220 | RWLE | ≤ 0.25
221 | LIDA | ≤ 0.25
222 | LWYT | ≤ 0.25
223 | VRCA | ≤ 0.25
224 | SCQC | ≤ 0.25
225 | TMMS | 14.5

Row | Variant | enrichment ratio
226 | TMSQ | 13.5
227 | TMMD | ≤ 0.25
228 | MMSA | ≤ 0.25
229 | DMSA | ≤ 0.25
230 | TMMW | ≤ 0.25
231 | KMMN | ≤ 0.25
232 | TMGK | ≤ 0.25
233 | TMSR | ≤ 0.25
234 | TMSA | 15.1
235 | TMMN | 11.5
236 | DMMN | ≤ 0.25
237 | FINQ | ≤ 0.25
238 | DCDV | ≤ 0.25
239 | ECGF | ≤ 0.25
240 | EREC | ≤ 0.25
241 | TNHL | ≤ 0.25
242 | WDRM | ≤ 0.25
243 | KETS | ≤ 0.25
244 | RLAR | ≤ 0.25
245 | DGIV | ≤ 0.25
246 | KMLV | ≤ 0.25
247 | FDFL | ≤ 0.25
248 | TMWG | ≤ 0.25
249 | TMTG | 3.06
250 | TMMT | 22.9

Row | Variant | enrichment ratio
251 | DMSI | ≤ 0.25
252 | TMSK | ≤ 0.25
253 | TMGG | 15.7
254 | TMWT | ≤ 0.25
255 | TMMG | 23.4
256 | MMMT | ≤ 0.25
257 | TMSI | 14.2
258 | TMVG | ≤ 0.25
259 | TMMV | 4.75
260 | IFIA | ≤ 0.25
261 | IGQM | ≤ 0.25
262 | PWGS | ≤ 0.25
263 | AYGE | ≤ 0.25
264 | THGQ | ≤ 0.25
265 | LATF | ≤ 0.25
266 | VFAS | ≤ 0.25
267 | ESNS | ≤ 0.25
268 | PACG | ≤ 0.25
269 | ITYK | ≤ 0.25
270 | HKVF | ≤ 0.25
271 | KKSE | ≤ 0.25
272 | ILEH | ≤ 0.25
273 | TMHP | ≤ 0.25
274 | TMQF | 16.1
275 | TMWH | ≤ 0.25

Row | Variant | enrichment ratio
276 | DMQF | ≤ 0.25
277 | TMWQ | ≤ 0.25
278 | TMHQ | 15.4
279 | MPHD | ≤ 0.25
280 | PCPI | ≤ 0.25
281 | GGFW | ≤ 0.25
282 | ESEG | ≤ 0.25
283 | PDQD | ≤ 0.25
284 | VWER | ≤ 0.25
285 | MRPD | ≤ 0.25
286 | SKCL | 11.8
287 | SKCI | 16.6
288 | SKMI | 4.44
289 | SKTI | 14.2
290 | SKKL | ≤ 0.25
291 | SKMV | 14.3
292 | SKCK | ≤ 0.25
293 | SKAV | 4.49
294 | SKTS | 3.33
295 | SKPL | ≤ 0.25
296 | SKCS | 6.51
297 | SKTA | 0.276
298 | VFSR | ≤ 0.25
299 | FRTG | ≤ 0.25
300 | PMFK | ≤ 0.25

Row | Variant | enrichment ratio
301 | FGSI | ≤ 0.25
302 | VKKE | ≤ 0.25
303 | PRSV | ≤ 0.25
304 | SKHP | ≤ 0.25
305 | SKAT | 5.34
306 | SKCY | 16.7
307 | SKCA | 11.7
308 | SKMQ | 13.1
309 | SKPI | ≤ 0.25
310 | SKCE | 5.46
311 | SKMT | 10.8
312 | SKPY | ≤ 0.25
313 | SKKQ | ≤ 0.25
314 | SKCT | 14.2
315 | SKKI | ≤ 0.25
